Laboratory results as given in PubChem BioAssay (NCATS).
Results filed as inconclusive are left out. Activity calls are given as the source filed them. Unless noted, calls follow the shape of the dose curve; as a rule, active = well fitted curve in the direction sought with a large enough effect; inconclusive = small, poorly fitted or top-dose-only effect, or another doubt; inactive = no such curve, though single readings can be large; an effect the other way counts as inactive or inconclusive.

Columns and labels:
[1] = Validation of Assay for Modulators of Lamin A Splicing (AID 1459; active = well fitted curve in the direction sought with a large enough effect in the signal ratio; the % refers to the signal ratio;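 also: cells exposed to compound for two days before reading; 0% is about no effect; ratio rise marks activators and ratio drop marks inhibitors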)
Summary of the method: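 Splicing correction read as GFP (500-530 nm) over DsRed2 (575-640 nm) object intensity after 48 h compound exposure of reporter HeLa S3 clones (600 cells/well, 2% FBS medium); ancitabine and cycloheximide titrations, 0.5% DMSO as vehicle.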

[2] = qHTS Assay for Lipid Storage Modulators (AID 1519; calls by dose curve); conditions: Drosophila S3 cells, BODIPY lipid droplet/cell ratio, laser cytometry, cells loaded with oleic acid
Summary of the method: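 Cells seeded at 5,000 per well were treated with compounds over a concentration series and loaded with oleic acid (400 uM, as added). Lipid droplet fluorescence (488 nm excitation, 500-530 nm channel) was read by laser-scanning cytometry and normalized to 20 uM Triacsin C.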

[3] = molecular target: DNA repair nuclease/redox regulator APEX1 (Homo sapiens) (UniProt P27695); experiment: qHTS Validation Assay for Inhibitors of the Human Apurinic/apyrimidinic Endonuclease 1 (APE1) (AID 1705;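 also: TAMRA fluorescence gain over two minutes as APE1 cuts a quenched THF abasic duplex; % is scaled to controls: 0 for no effect and ±100 for the full control effect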)
Summary of the method: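 Activity read as rising fluorescence (598 nm emission, 525 nm excitation) from incision of a TAMRA/BHQ-2 duplex carrying a THF abasic site (50 nM). Compound and enzyme sat 15 min at RT before substrate start; signal change between first and third 60-s reads.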

[4] = Counterscreen for APE1 Inhibitors: Fluorescent Dye Displacement Validation Assay (AID 1707);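 also: plate controls were ThO with dsDNA and no compound for no effect and ThO without dsDNA for full effect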
Summary of the method: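 Counterscreen flags promiscuous DNA binders: compounds displacing ThO from duplex DNA (abasic THF site, 50 nM) reduce 540 nm emission (480 nm excitation). ThO 250 nM final; Tris-HCl pH 7.5 with NaCl, MgCl2 and Tween-20.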

[5] = molecular target: Endonuclease 4 (Escherichia coli (strain K12)) (UniProt P0A6C1); experiment: Counterscreen for APE1 Inhibitors: qHTS Validation Assay for Inhibitors of Endonuclease IV (AID 1708); also: % is scaled to controls: 0 for no effect and ±100 for the full control effect
Summary of the method: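 Incision of a double-stranded 50 nM TAMRA/BHQ-2 abasic substrate was followed kinetically (525/598 nm, reads every 60 s) after 15 min enzyme–compound preincubation with 2 nM EndoIV in pH 7.5 Tris buffer with MgCl2, DTT and Tween-20; concentration-response format.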

[6] = qHTS for differential inhibitors of proliferation of Plasmodium falciparum line 7G8 (AID 1815);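 also: potency is read from the fitted curve at half-maximal effect; parasite growth measured after three days of incubation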
[7] = qHTS for differential inhibitors of proliferation of Plasmodium falciparum line GB4 (AID 1816); conditions: Potency: Plasmodium falciparum GB4 proliferation inhibition;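 also: potency is read from the fitted curve at half-maximal effect; parasite growth measured after 72 h incubation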
[8] = qHTS for differential inhibitors of proliferation of Plasmodium falciparum line D10 (AID 1877);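 also: parasites grown with compound for 72 h before DNA staining; plate controls were vehicle wells for no effect and reference inhibitor wells for full effect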
[9] = qHTS for differential inhibitors of proliferation of Plasmodium falciparum line W2 (AID 1883); conditions: Potency: Plasmodium falciparum W2 proliferation inhibition;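 also: potency is read from the fitted curve at half-maximal effect; parasites grown with compound for 72 h before lysis and staining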
[10] = qHTS for differential inhibitors of proliferation of Plasmodium falciparum line HB3 (AID 1886); conditions: Potency: Plasmodium falciparum HB3 proliferation inhibition;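 also: parasites grown with compound for 72 h before SYBR Green readout; plate controls were vehicle for no effect and reference inhibitor for full effect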
[11] = molecular target: Ferritin light chain (Equus caballus) (UniProt P02791); experiment: qHTS Validation Assay for Identification of Novel General Anesthetics (AID 2323); also: % is scaled to controls: 0 for no effect and ±100 for the full control effect
Summary of the method: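 Competitive displacement of the profluorescent anesthetic 1-AMA (50% saturated, PBS) from 10 uM apoferritin, 10 min, room temperature. Activity is normalized 380/535 nm fluorescence; concentration-response fitted with a four-parameter Hill equation.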

[12] = molecular target: ATP-dependent DNA helicase Q1 (Homo sapiens) (UniProt P46063); experiment: qHTS Validation Assay for Inhibitors of RecQ-Like Dna Helicase 1 (RECQ1) (AID 2353);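 also: plate controls were DMSO vehicle for no effect and enzyme-free control for full effect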
Summary of the method: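 RECQ1T1 50 nM; forked duplex (20 bp + 30-nt ss tails) 200 nM, ATP 2 mM final; pH 8.0, 2 mM MgCl2, 2.5 ug/ml poly(dI-dC); 15 min compound preincubation; discontinuous kinetic read over 2 h at RT.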

[13] = Validation screen for inhibitors of Lassa infection (AID 463096; calls by dose curve; also: % is scaled to controls: 0 for no effect and ±100 for the full control effect)
[14] = Validation screen for small molecules that induce DNA re-replication in MCF 10A normal breast cells (AID 463097); also: 0% is about no effect; nearly all actives have a fitted effect of over 60% in size
Summary of the method: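 Read-out is Hoechst total nuclear intensity by fluorescence scanning imager, flagging increased high-DNA-content nuclei. Compounds were incubated with MCF 10A cells for 48 hr (37 C, 5% CO2) before 40 min staining.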

[15] = Quantitative high throughput screen for delayed death inhibitors of the malarial parasite plastid, 96 hour incubation (AID 488745); also: % is scaled to controls: 0 for no effect and ±100 for the full control effect; nearly all actives have a fitted effect of over 70% in size
Summary of the method: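 Decreased firefly luciferase luminescence indicates inhibited growth of reporter-integrated P. falciparum after two generations (96 h, 37 C, 5% CO2). Infected erythrocytes at 0.1% parasitemia, 2% hematocrit, in Albumax-supplemented RPMI 1640.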

[16] = Quantitative high throughput screen for delayed death inhibitors of the malarial parasite plastid, 48 hour incubation (AID 488752); also: % is scaled to controls: 0 for no effect and ±100 for the full control effect; nearly all actives have a fitted effect of over 65% in size
Summary of the method: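 One-generation (48 h) growth assay: a decrease in luciferase signal from an integrated reporter in P. falciparum-infected red cells (0.1% parasitemia, 2% hematocrit) after compound exposure at 37 C indicates parasite inhibition.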

[17] = molecular target: M-phase phosphoprotein 8 (Homo sapiens) (UniProt Q99549); experiment: qHTS Validation Assay for Inhibitors for MPP8 Chromodomain Interactions with Methylated Histone Tails (AID 488949);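 also: AlphaScreen signal from MPP8 chromodomain bound to biotinylated H3K9me3 peptide; top concentration of the series differs between compounds; % is scaled to controls: 0 for no effect and ±100 for the full control effect; nearly all actives have a fitted effect of over 55% in size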
Summary of the method: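 AlphaScreen proximity signal from streptavidin donor and Ni-chelate acceptor beads (10 ug/mL each) reported binding of MPP8 to trimethyl-K9 H3(1-18) peptide, both at 50 nM. The complex formed 30 min before a 30 min compound exposure at room temperature, in PBS pH 7.4.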

[18] = molecular target: Transient receptor potential cation channel subfamily V member 1 (Homo sapiens) (UniProt Q8NER1); experiment: HTS Assay for Compounds that Act as Enhancers of the Vanilloid Receptor 1 (AID 488979); also: 0% is about no effect
Summary of the method: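 Calcium influx kinetics via Fluo-8 (480/520 nm) in TRPV1-expressing cells, 2000/well cultured overnight at 35.5C. Compound-alone read 3 min (agonist phase), followed by EC20 capsaicin challenge for 2 min (enhancer phase).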

[19] = molecular target: Thyrotropin receptor (Homo sapiens) (UniProt P16473); experiment: qHTS Assay for Antagonists of the Thyroid Stimulating Hormone Receptor (AID 488980); also: 0% is about no effect
Summary of the method: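 Inhibition of cAMP raised by EC80 TSH (4 nM final) was read by HTRF, with lysate cAMP competing against cAMP-d2 for cryptate antibody after 30 min at room temperature. The cells were transfected HEK293 held in phosphodiesterase inhibitor RO 20-1724 at 70 uM.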

[20] = molecular target: Thyrotropin-releasing hormone receptor (Homo sapiens) (UniProt P34981); experiment: qHTS for Small Molecule Agonists and Allosteric Enhancers of Human TRH Receptor: Validation Screen for Agonists (AID 493127;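 active = calcium activation more than 3 SD above the typical response in the agonist read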;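 also: intracellular calcium rise by fluo-8 fluorescence before TRH EC20 addition; 0% is about no effect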); conditions: TRH receptor agonist cell assay; at 2 µM; stronger effect = higher value
Summary of the method: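 Compound-evoked intracellular calcium release in fluo-8-loaded TRHR cells, read kinetically on FDSS (Ex 480/Em 530, 1 s/cycle) after 23 nL pintool transfer. Agonist phase preceded 10 nM TRH EC20 addition.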

[21] = molecular target: Galactokinase (Homo sapiens) (UniProt P51570); experiment: qHTS Validation Assay for Inhibitors of Human Galactokinase (GALK) (AID 493189); also: 0% is about no effect
Summary of the method: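 Inhibition was measured as remaining ATP, detected by luciferase luminescence after a 1 h room-temperature reaction. Final conditions: 5 nM GALK, 100 uM galactose, 35 uM ATP, pH 8.0 HEPES buffer.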

[22] = molecular target: Voltage-gated inwardly rectifying potassium channel KCNH2 (Homo sapiens) (UniProt Q12809); experiment: qHTS Assay for Small Molecule Inhibitors of the Human hERG Channel Activity (AID 588834);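 also: top concentration of the series differs between compounds; % is scaled to controls: 0 for no effect and ±100 for the full control effect; lower thallium flux fluorescence means stronger hERG block; nearly all actives have a fitted effect of over 50% in size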
Summary of the method: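 hERG block measured as reduced thallium-dye (FluxOR) fluorescence after stimulation buffer addition, read over 2 min. Cells were hERG-BacMam-transduced U2OS exposed to compound ~10 min […]; concentration-response fitted with Hill equation for AC50.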

[23] = molecular target: Tumor susceptibility gene 101 protein (Homo sapiens) (UniProt Q99816); experiment: qHTS Assay for Iinhibitors of HIV-1 Budding by Blocking the Interaction of PTAP/TSG101: Hit Validation (AID 651600); also: % is scaled to controls: 0 for no effect and ±100 for the full control effect; nearly all actives have a fitted effect of over 70% in size
Summary of the method: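 FITC-PTAP peptide (50 nM final) binding to Tsg101 binding domain (10 uM final) was measured by polarization after 20 min at r.t. with compounds, in 10 mM HEPES pH 7.5 buffer with 0.15 M NaCl and 0.01% Tween 20.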

[24] = tested on: Zika virus NS2B-NS3 protease (unlinked); experiment: Optimization of GU AMC qHTS for Zika virus inhibitors: Unlinked NS2B-NS3 protease assay (AID 1347151);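 also: 0% = no-inhibitor control and -100% = no-enzyme control; nearly all actives have a fitted effect of over 80% in size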
Summary of the method: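 Fluorescence gain (340/450 nm) over 15 min at room temperature, ~20% conversion, gave percent inhibition fitted to a 4-parameter Hill equation; enzyme was unlinked NS2B-NS3 (25 nM final), pH 8.0 Tris buffer.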

[25] = Vero cells viability qHTS for Zika virus inhibitors (AID 1347167); also: % is scaled to controls: 0 for no effect and ±100 for the full control effect
Summary of the method: (§1)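 Luminescent ATP readout (CellTiter Glo) after 30 min at 37 degrees C gives viability; cells in DMEM + 4% FBS were treated 24 to 48 hours with compound, following overnight attachment.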

[26] = HepG2 cells viability qHTS for Zika virus inhibitors (AID 1347168); also: % is scaled to controls: 0 for no effect and ±100 for the full control effect
Summary of the method: as §1

[27] = Tertiary RLuc qRT-PCR qHTS assay for Zika virus inhibitors (AID 1347169); also: top concentration of the series differs between compounds; % is scaled to controls: 0 for no effect and ±100 for the full control effect; nearly all actives have a fitted effect of over 55% in size
Summary of the method: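 Orthogonal cell-based readout: luminescence measured 1-1.5 hrs after adding live-cell Renilla substrate to Vero cells that had been infected with ZIKV-RLuc (MOI 1-2) post-compound, incubated 48-72 hrs at 37 degrees C.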

[28] = Confirmatory qHTS for small molecule stabilizers of the endoplasmic reticulum resident proteome: Secreted ER Calcium Modulated Protein (SERCaMP) assay (AID 1508628); also: % is scaled to controls: 0 for no effect and ±100 for the full control effect; nearly all actives have a fitted effect of over 40% in size
Summary of the method: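 Reporter secretion upon ER calcium depletion (100 nM thapsigargin, 4 h, 37C) is measured as medium luminescence with coelenterazine, after 16 h compound pretreatment of SH-SY5Y-GLuc-SERCaMP cells; primary at three concentrations up to 38.3 uM, follow-up at 11 (up to 76.6 uM).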

[29] = molecular target: Furin (Homo sapiens) (UniProt P09958); experiment: Furin counterscreen qHTS for Zika virus inhibitors (AID 1347149);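 also: purified recombinant full-length human furin enzyme at 5 nM; fluorescence gain from furin cutting a BOC-RVRR-AMC peptide substrate over 15 min; top concentration of the series differs between compounds; plate controls were no-inhibitor control for no effect and no-enzyme control for full effect; nearly all actives have a fitted effect of over 70% in size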
Summary of the method: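 Counterscreen measures cleavage of 2 microM BOC-RVRR-AMC, below its ~15 microM Km, by 5 nM full-length human furin at pH 7.0 after a 15-min compound preincubation. Inhibition derives from the 15-min fluorescence increase at 37C.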

[30] = tested on: Zika virus NS2B-NS3 protease (linked construct); experiment: Confirmatory screen NINDS AMC qHTS for Zika virus inhibitors (AID 1347152);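 also: top concentration of the series differs between compounds; 0% = no-inhibitor control and -100% = no-enzyme control; nearly all actives have a fitted effect of over 70% in size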
Summary of the method: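 IC50s from 4-parameter Hill fits of percent inhibition, based on AMC fluorescence gain (340/450 nm) over 15 min with 10 microM Bz-Nle-KRR-AMC. Enzyme: 1 nM linked NS2B-NS3 in Tris-HCl pH 8.0; 15-min compound preincubation.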

[31] = tested on: Zika virus NS2B-NS3 protease (unlinked complex); experiment: Confirmatory screen GU AMC qHTS for Zika virus inhibitors (AID 1347153)
Summary of the method: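 Compounds were preincubated 15 min at room temperature with 25 nM noncovalent NS2B-NS3 protease at pH 8.0; AMC substrate added at 10 microM and 15-min fluorescence gain (340/450 nm) converted to percent inhibition, fitted 4-parameter.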

[32] = tested on: Zika virus NS2B-NS3 protease; experiment: Primary screen GU AMC qHTS for Zika virus inhibitors (AID 1347154)
Summary of the method: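 Fluorogenic AMC-substrate cleavage by noncovalent NS2B-NS3 protease complex (25 nM, pH 8.0 Tris buffer with Tween 20) followed for 15 minutes at room temperature (~20% conversion). Percent inhibition from ex340/em450 signal change, fitted by 4-parameter Hill equation.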

Sequence of DNA repair nuclease/redox regulator APEX1 (Homo sapiens) (P27695 whole entry, looked up): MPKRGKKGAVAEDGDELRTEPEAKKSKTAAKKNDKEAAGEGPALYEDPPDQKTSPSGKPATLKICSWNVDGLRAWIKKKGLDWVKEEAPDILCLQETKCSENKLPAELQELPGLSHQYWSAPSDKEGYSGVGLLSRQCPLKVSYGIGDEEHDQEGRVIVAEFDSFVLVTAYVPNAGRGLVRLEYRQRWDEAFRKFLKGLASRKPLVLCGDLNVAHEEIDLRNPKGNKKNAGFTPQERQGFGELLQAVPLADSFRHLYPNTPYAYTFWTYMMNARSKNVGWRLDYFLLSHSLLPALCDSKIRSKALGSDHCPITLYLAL
Sequence of Galactokinase (Homo sapiens) (P51570 whole entry, looked up): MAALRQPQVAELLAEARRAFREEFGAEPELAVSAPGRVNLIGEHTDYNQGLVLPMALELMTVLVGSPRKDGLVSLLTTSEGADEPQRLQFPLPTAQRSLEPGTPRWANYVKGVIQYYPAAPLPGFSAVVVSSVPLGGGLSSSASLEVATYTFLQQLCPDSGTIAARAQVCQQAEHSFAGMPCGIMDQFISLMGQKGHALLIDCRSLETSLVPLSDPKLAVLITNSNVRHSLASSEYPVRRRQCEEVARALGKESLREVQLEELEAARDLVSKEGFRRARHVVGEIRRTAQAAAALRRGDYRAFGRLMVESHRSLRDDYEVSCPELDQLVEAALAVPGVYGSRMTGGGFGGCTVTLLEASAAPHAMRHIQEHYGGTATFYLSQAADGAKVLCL
Sequence of Ferritin light chain (Equus caballus) (P02791 2-175 limits assumed): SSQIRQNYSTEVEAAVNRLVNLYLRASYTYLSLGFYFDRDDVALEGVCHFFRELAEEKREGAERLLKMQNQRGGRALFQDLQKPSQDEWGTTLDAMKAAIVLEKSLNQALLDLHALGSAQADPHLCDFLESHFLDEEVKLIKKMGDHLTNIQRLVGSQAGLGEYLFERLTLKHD
Sequence of Transient receptor potential cation channel subfamily V member 1 (Homo sapiens) (Q8NER1 whole entry, looked up): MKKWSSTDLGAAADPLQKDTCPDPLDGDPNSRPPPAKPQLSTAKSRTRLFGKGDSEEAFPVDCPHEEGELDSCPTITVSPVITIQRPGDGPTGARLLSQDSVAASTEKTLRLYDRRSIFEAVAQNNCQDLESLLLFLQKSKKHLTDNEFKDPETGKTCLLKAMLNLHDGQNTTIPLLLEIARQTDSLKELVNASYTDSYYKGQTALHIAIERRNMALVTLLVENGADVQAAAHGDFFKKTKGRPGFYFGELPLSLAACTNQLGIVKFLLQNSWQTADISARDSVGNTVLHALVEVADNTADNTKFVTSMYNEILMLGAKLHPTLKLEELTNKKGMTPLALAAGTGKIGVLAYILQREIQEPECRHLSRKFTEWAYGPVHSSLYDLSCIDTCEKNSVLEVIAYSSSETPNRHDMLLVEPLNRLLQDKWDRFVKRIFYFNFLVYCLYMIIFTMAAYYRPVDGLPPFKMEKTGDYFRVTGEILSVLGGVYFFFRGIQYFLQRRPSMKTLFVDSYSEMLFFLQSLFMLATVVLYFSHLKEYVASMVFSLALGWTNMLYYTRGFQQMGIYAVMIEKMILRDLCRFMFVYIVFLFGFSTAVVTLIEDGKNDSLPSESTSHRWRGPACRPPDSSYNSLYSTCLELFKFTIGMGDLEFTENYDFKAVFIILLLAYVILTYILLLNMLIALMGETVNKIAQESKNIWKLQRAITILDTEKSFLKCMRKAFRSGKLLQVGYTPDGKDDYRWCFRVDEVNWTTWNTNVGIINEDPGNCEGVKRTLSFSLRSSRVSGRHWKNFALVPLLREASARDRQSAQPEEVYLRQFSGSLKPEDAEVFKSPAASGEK
Sequence of Tumor susceptibility gene 101 protein (Homo sapiens) (Q99816 whole entry, looked up, the tested form may be a part): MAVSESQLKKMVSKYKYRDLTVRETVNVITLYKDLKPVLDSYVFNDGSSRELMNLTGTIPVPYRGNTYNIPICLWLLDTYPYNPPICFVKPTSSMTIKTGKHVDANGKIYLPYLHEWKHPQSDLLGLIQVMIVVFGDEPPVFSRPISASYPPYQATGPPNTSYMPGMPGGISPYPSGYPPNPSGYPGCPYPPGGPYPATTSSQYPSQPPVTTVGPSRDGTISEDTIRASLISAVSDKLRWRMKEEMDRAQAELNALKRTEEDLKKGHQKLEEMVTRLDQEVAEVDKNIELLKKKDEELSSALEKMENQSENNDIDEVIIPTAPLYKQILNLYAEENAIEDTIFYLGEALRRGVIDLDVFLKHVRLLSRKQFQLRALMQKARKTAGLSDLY
Sequence of Furin (Homo sapiens) (P09958 whole entry, looked up): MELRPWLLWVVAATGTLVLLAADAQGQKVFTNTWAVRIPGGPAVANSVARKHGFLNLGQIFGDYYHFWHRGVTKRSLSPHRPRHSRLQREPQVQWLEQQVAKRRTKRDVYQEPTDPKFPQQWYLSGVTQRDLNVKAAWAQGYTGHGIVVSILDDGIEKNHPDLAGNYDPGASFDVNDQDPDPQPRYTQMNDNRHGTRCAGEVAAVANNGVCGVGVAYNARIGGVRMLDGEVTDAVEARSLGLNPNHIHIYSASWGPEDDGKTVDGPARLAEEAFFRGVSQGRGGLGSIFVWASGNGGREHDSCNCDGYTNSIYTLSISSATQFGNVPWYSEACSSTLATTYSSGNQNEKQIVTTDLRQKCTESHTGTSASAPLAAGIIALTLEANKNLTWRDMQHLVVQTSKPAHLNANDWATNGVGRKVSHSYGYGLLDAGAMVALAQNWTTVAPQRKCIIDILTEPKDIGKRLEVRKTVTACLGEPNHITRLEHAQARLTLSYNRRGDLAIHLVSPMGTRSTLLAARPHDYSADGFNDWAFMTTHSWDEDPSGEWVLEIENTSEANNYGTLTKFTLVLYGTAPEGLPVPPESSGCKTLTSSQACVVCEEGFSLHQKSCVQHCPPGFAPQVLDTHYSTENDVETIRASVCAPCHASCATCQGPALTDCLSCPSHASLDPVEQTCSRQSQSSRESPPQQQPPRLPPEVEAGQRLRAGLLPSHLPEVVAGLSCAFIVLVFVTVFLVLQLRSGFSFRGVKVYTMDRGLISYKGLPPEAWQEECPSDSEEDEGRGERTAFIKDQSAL
Sequence of ATP-dependent DNA helicase Q1 (Homo sapiens) (P46063 whole entry, looked up): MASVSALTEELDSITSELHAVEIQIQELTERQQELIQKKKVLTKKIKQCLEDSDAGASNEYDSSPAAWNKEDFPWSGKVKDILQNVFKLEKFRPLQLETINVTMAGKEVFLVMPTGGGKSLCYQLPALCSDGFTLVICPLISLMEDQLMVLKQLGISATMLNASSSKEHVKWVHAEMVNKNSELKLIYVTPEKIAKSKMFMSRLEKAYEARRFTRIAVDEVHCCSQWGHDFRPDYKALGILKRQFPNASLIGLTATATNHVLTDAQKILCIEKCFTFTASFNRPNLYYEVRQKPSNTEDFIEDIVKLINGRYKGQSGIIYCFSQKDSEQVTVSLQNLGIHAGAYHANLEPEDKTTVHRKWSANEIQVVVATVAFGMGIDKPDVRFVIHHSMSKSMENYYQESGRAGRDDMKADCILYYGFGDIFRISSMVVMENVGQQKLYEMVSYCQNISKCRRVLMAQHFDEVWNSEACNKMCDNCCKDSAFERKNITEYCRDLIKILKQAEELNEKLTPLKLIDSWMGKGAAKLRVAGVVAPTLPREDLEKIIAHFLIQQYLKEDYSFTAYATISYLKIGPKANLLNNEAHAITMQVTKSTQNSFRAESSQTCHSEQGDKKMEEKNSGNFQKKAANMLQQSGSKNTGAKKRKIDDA
Sequence of M-phase phosphoprotein 8 (Homo sapiens) (Q99549 whole entry, looked up): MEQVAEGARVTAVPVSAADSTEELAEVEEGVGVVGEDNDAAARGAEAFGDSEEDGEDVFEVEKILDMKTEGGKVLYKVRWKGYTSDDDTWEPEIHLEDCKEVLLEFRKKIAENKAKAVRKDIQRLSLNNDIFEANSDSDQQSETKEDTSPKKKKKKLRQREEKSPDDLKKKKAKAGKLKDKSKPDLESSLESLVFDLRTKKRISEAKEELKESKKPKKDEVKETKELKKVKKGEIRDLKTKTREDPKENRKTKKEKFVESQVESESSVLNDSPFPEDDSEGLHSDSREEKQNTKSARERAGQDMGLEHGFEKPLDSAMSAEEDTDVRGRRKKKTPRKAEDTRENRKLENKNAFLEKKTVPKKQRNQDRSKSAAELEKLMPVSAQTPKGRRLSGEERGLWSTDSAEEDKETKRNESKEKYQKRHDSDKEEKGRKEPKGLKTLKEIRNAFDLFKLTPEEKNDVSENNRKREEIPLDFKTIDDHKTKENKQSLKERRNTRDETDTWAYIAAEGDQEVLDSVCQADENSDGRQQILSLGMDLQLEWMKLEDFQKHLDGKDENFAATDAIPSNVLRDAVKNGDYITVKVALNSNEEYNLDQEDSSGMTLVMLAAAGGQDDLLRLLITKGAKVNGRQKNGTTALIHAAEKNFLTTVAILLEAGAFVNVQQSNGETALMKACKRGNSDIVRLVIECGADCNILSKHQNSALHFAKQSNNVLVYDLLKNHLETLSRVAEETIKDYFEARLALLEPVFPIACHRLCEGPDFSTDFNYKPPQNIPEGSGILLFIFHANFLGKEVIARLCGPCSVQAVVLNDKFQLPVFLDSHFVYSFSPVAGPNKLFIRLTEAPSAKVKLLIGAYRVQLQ
Sequence of Thyrotropin-releasing hormone receptor (Homo sapiens) (P34981 whole entry, looked up): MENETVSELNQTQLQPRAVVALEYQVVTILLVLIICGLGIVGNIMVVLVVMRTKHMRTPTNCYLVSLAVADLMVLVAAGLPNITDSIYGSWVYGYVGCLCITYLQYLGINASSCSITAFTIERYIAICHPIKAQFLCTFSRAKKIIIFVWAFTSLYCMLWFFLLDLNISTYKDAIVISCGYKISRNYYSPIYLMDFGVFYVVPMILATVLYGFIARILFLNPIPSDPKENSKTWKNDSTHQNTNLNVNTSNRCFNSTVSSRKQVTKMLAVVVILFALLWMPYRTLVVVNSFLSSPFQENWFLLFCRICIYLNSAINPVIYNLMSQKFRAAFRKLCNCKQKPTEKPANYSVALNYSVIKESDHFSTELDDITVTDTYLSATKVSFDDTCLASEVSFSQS

C=CCN1CCC2(C)c3cc(O)ccc3CC1C2C (stereo not given)
active: Potency [6] 7.08 µM | Potency [7] 12.6 µM | Potency [9] 5.62 µM
24.1%: max response ([2]; measured here: cell count channel max response)
21.8%: max response ([2]; measured here: lipid channel max response)
inactive: outcome [1] | activity change, negative = inhibition ([2]; at 57.5 µM (top of the series)) -2.86% | Potency [3] | Potency [4] | outcome [5] | Potency [8] | Potency [10] | outcome [11] | Potency [12] | Potency [13] | Potency [14] | Potency [15] | Potency [16] | Potency [17] | outcome [18] | outcome [19] | activation [20] 1.19% | outcome [21] | Potency [22] | outcome [23] | outcome [24] | Potency [25] | Potency [26] | Potency [27] | Potency [28]

COc1cc2c(cc1OCC1CCCC1)N([S+](=O)([O-])c1ccc(Oc3ccccc3)cc1)CC21CCN(CC(=O)O)CC1
inactive: Potency [29] | Potency [30] | Potency [31]

CCCCCCC(C)(C)c1cc(OC)c2c(c1)OC(C)(C)[C@@H]1CC=C(C)C[C@@H]21
inactive: Potency [32]

Cc1ccc2c(c1)C1(CCN(CCc3nc(-c4ccccc4)oc3C)CC1)OC(=O)N2
inactive: Potency [32]
